# Measurements: publication PMC5540273 (PLoS ONE, 2017)
# Like-named read-outs stand apart in the source and are kept apart here.
# Experiments:
# IKK-alpha = system: T1, IKK-alpha; conditions: concentration: 1 μM, replicates: in singlicate; n = 1
# T1 construct: gene CHUK
# IKK-beta = system: T2, IKK-beta; conditions: concentration: 1 μM, replicates: in singlicate; n = 1
# T2 construct: gene IKBKB
# IKK-epsilon = system: T3, IKK-epsilon; conditions: concentration: 1 μM, replicates: in singlicate; n = 1
# T3 construct: gene IKBKE
# INSRR = conditions: concentration: 1 μM, replicates: in singlicate; n = 1
# INSR = conditions: concentration: 1 μM, replicates: in singlicate; n = 1
# IRAK1 = conditions: concentration: 1 μM, replicates: in singlicate; n = 1
# IRAK3 = conditions: concentration: 1 μM, replicates: in singlicate; n = 1
# IRAK4 = conditions: concentration: 1 μM, replicates: in singlicate; n = 1
# ITK = conditions: concentration: 1 μM, replicates: in singlicate; n = 1
# [1] = system: JAK1(JH1domain-catalytic); conditions: concentration: 1 μM, replicates: in singlicate; n = 1
# [2] = system: JAK1(JH2domain-pseudokinase); conditions: concentration: 1 μM, replicates: in singlicate; n = 1
# [3] = system: JAK2(JH1domain-catalytic); conditions: concentration: 1 μM, replicates: in singlicate; n = 1
# [4] = system: JAK3(JH1domain-catalytic); conditions: concentration: 1 μM, replicates: in singlicate; n = 1
# JNK1 = system: T4, JNK1; conditions: concentration: 1 μM, replicates: in singlicate; n = 1
# T4 construct: gene MAPK8
# JNK2 = system: T5, JNK2; conditions: concentration: 1 μM, replicates: in singlicate; n = 1
# T5 construct: gene MAPK9
# JNK3 = system: T6, JNK3; conditions: concentration: 1 μM, replicates: in singlicate; n = 1
# T6 construct: gene MAPK10
# KIT-autoinhibited = conditions: concentration: 1 μM, replicates: in singlicate; n = 1
# KIT = conditions: concentration: 1 μM, replicates: in singlicate; n = 1
# LATS1 = conditions: n = 1
# LATS2 = conditions: concentration: 1 μM, replicates: in singlicate; n = 1
# [5] = concentration: 1 μM, replicates: in singlicate
# 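Note: KINOMEscan kinase panel screen.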
smiles,measurement,setting,value
O=C(Nc1n[nH]c2cc(-c3ccoc3)ccc12)C1CC1 [SB-738481],%Inh,IKK-alpha,0%
same,%Inh,IKK-beta,0%
same,%Inh,IKK-epsilon,0%
same,%Inh,INSRR,0%
same,%Inh,INSR,0%
same,%Inh,IRAK1,0%
same,%Inh,IRAK3,0%
same,%Inh,IRAK4,0%
same,%Inh,ITK,0%
same,%Inh,[1],0%
same,%Inh,[2],29%
same,%Inh,[3],18%
same,%Inh,[4],0%
same,%Inh,JNK1,8%
same,%Inh,JNK2,0%
same,%Inh,JNK3,6%
same,%Inh,KIT-autoinhibited,8%
same,%Inh,KIT,77%
same,%Inh,LATS1; [5],0%
same,%Inh,LATS2,3%
Cc1ccc(C)c(NC(=O)NC2CCN(c3ccnc(Nc4ccc(F)cc4)n3)C2)c1 (centres unmarked) [GSK1379720],%Inh,IKK-alpha,32%
same,%Inh,IKK-beta,18%
same,%Inh,IKK-epsilon,3%
same,%Inh,INSRR,0%
same,%Inh,INSR,0%
same,%Inh,IRAK1,40%
same,%Inh,IRAK3,0%
same,%Inh,IRAK4,20%
same,%Inh,ITK,5%
same,%Inh,[1],12%
same,%Inh,[2],0%
same,%Inh,[3],0%
same,%Inh,[4],0%
same,%Inh,JNK1,45%
same,%Inh,JNK2,10%
same,%Inh,JNK3,0%
same,%Inh,KIT-autoinhibited,0%
same,%Inh,KIT,14%
same,%Inh,LATS1; [5],12%
same,%Inh,LATS2,0%
Cl.Cl.NCC(NCc1ccc(-c2ccnc3[nH]ccc23)s1)c1ccccc1 (centres unmarked) [GSK1321565],%Inh,IKK-alpha,68%
same,%Inh,IKK-beta,74%
same,%Inh,IKK-epsilon,39%
same,%Inh,INSRR,0%
same,%Inh,INSR,0%
same,%Inh,IRAK1,71%
same,%Inh,IRAK3,20%
same,%Inh,IRAK4,7%
same,%Inh,ITK,13%
same,%Inh,[1],29%
same,%Inh,[2],0%
same,%Inh,[3],96.9%
same,%Inh,[4],100%
same,%Inh,JNK1,24%
same,%Inh,JNK2,14%
same,%Inh,JNK3,4%
same,%Inh,KIT-autoinhibited,0%
same,%Inh,KIT,25%
same,%Inh,LATS1; [5],62%
same,%Inh,LATS2,95%
CCCCc1nn2ncccc2c1-c1ccnc(Nc2ccc(N3CCN(C)CC3)cc2)n1 [GW684941],%Inh,IKK-alpha,41%
same,%Inh,IKK-beta,23%
same,%Inh,IKK-epsilon,16%
same,%Inh,INSRR,21%
same,%Inh,INSR,36%
same,%Inh,IRAK1,94.9%
same,%Inh,IRAK3,79%
same,%Inh,IRAK4,43%
same,%Inh,ITK,5%
same,%Inh,[1],0%
same,%Inh,[2],4%
same,%Inh,[3],87%
same,%Inh,[4],27%
same,%Inh,JNK1,95.1%
same,%Inh,JNK2,98.9%
same,%Inh,JNK3,97.6%
same,%Inh,KIT-autoinhibited,97%
same,%Inh,KIT,100%
same,%Inh,LATS1; [5],0%
same,%Inh,LATS2,0%
O=c1[nH]cc(-c2ccc(N3CCOCC3)cc2)c2sc(-c3cn[nH]c3)cc12 [GSK2276055],%Inh,IKK-alpha,0%
same,%Inh,IKK-beta,11%
same,%Inh,IKK-epsilon,34%
same,%Inh,INSRR,0%
same,%Inh,INSR,24%
same,%Inh,IRAK1,0%
same,%Inh,IRAK3,0%
same,%Inh,IRAK4,9%
same,%Inh,ITK,0%
same,%Inh,[1],24%
same,%Inh,[2],77%
same,%Inh,[3],100%
same,%Inh,[4],39%
same,%Inh,JNK1,24%
same,%Inh,JNK2,14%
same,%Inh,JNK3,10%
same,%Inh,KIT-autoinhibited,22%
same,%Inh,KIT,76%
same,%Inh,LATS1; [5],0%
same,%Inh,LATS2,62%
O=C(Nc1cccc(-c2nn3ccccc3c2-c2ccnc(Nc3cccc(F)c3)n2)c1)c1c(F)ccc(F)c1Cl [GSK357952],%Inh,IKK-alpha,0%
same,%Inh,IKK-beta,0%
same,%Inh,IKK-epsilon,65%
same,%Inh,INSRR,19%
same,%Inh,INSR,8%
same,%Inh,IRAK1,83%
same,%Inh,IRAK3,0%
same,%Inh,IRAK4,84%
same,%Inh,ITK,12%
same,%Inh,[1],0%
same,%Inh,[2],0%
same,%Inh,[3],25%
same,%Inh,[4],0%
same,%Inh,JNK1,11%
same,%Inh,JNK2,23%
same,%Inh,JNK3,19%
same,%Inh,KIT-autoinhibited,0%
same,%Inh,KIT,98.2%
same,%Inh,LATS1; [5],0%
same,%Inh,LATS2,49%
Cc1occc1-c1ncc(OC[C@@H](N)Cc2c[nH]c3ccccc23)cc1-c1ccc2[nH]nc(C)c2c1.O=C(O)C(F)(F)F [GSK682037],%Inh,IKK-alpha,0%
same,%Inh,IKK-beta,0%
same,%Inh,IKK-epsilon,0%
same,%Inh,INSRR,9%
same,%Inh,INSR,9%
same,%Inh,IRAK1,0%
same,%Inh,IRAK3,0%
same,%Inh,IRAK4,0%
same,%Inh,ITK,12%
same,%Inh,[1],0%
same,%Inh,[2],0%
same,%Inh,[3],5%
same,%Inh,[4],0%
same,%Inh,JNK1,24%
same,%Inh,JNK2,55%
same,%Inh,JNK3,12%
same,%Inh,KIT-autoinhibited,0%
same,%Inh,KIT,21%
same,%Inh,LATS1; [5],93.9%
same,%Inh,LATS2,94.8%
CNC(=O)c1ccccc1Nc1nc(Nc2ccc(N3CCOCC3)cc2)ncc1Cl.Cl [GSK1576028],%Inh,IKK-alpha,85%
same,%Inh,IKK-beta,78%
same,%Inh,IKK-epsilon,74%
same,%Inh,INSRR,98.6%
same,%Inh,INSR,95.5%
same,%Inh,IRAK1,100%
same,%Inh,IRAK3,99.7%
same,%Inh,IRAK4,99.6%
same,%Inh,ITK,99.9%
same,%Inh,[1],97.6%
same,%Inh,[2],99.9%
same,%Inh,[3],99%
same,%Inh,[4],100%
same,%Inh,JNK1,100%
same,%Inh,JNK2,100%
same,%Inh,JNK3,100%
same,%Inh,KIT-autoinhibited,10%
same,%Inh,KIT,92.4%
same,%Inh,LATS1; [5],32%
same,%Inh,LATS2,92.1%
Cn1cc(-c2[nH]c3cc(NC(=O)[C@H](N)C4CCCCC4)cc4c3c2C=NNC4=O)cn1,%Inh,IKK-alpha,15%
same,%Inh,IKK-beta,10%
same,%Inh,IKK-epsilon,73%
same,%Inh,INSRR,4%
same,%Inh,INSR,0%
same,%Inh,IRAK1,77%
same,%Inh,IRAK3,20%
same,%Inh,IRAK4,93.3%
same,%Inh,ITK,34%
same,%Inh,[1],61%
same,%Inh,[2],100%
same,%Inh,[3],98.7%
same,%Inh,[4],99.5%
same,%Inh,JNK1,0%
same,%Inh,JNK2,0%
same,%Inh,JNK3,0%
same,%Inh,KIT-autoinhibited,28%
same,%Inh,KIT,99.9%
same,%Inh,LATS1; [5],90.4%
same,%Inh,LATS2,100%
CCn1c(-c2nonc2N)nc2c(C#CC(C)(C)O)ncc(OCCCCN)c21.O=C(O)C(F)(F)F.O=C(O)C(F)(F)F [GSK507274],%Inh,IKK-alpha,24%
same,%Inh,IKK-beta,43%
same,%Inh,IKK-epsilon,33%
same,%Inh,INSRR,0%
same,%Inh,INSR,0%
same,%Inh,IRAK1,26%
same,%Inh,IRAK3,0%
same,%Inh,IRAK4,20%
same,%Inh,ITK,15%
same,%Inh,[1],21%
same,%Inh,[2],0%
same,%Inh,[3],60%
same,%Inh,[4],0%
same,%Inh,JNK1,25%
same,%Inh,JNK2,10%
same,%Inh,JNK3,11%
same,%Inh,KIT-autoinhibited,0%
same,%Inh,KIT,17%
same,%Inh,LATS1; 1 µM,0%
same,%Inh,LATS2,89%
